From the supplement of paper PMC10849652
The full data set covers some 8,800 targets. This sample favours those with a hit. About 0.5% of all pairs of compound and target were hits.

Key:
Assay in all cases: log2 fold change, soluble protein after heating vs DMSO (PISA); higher = thermal stabilisation; K562 lysate, 10 uM; active = over 0.2 and 3.5 SD of the protein, either way, in both replicates (recomputed)
[1] = compound: C1=CC=C(C=C1)[C@H](COC2=CC3=C(C=C2)NC(=O)N3)NC(=O)C4=CC=CN(C4=O)CC5=CC(=C(C=C5)F)F
Outline: (§1)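 Pellets of K562 cells were dounce-homogenised in PBS pH 7.4 with 1 mM MgCl2, and the crude extract was held at 1 mg/mL protein for a 30 min treatment with 10 μM compound. Aliquots were heated for 3 min over 48°C-58°C and pooled before NP-40 was added to 0.5% at 4°C. The supernatant from 21,000xg for 90 min was quantified by TMTpro 16plex LC-MS/MS with channel sums equalised. Values are reported from duplicates as log-two fold change in thermal stability relative to solvent controls.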

[2] = compound: CC1=C(SC2=C1C(=N[C@H](C3=NN=C(N32)C)CC(=O)N)C4=CC=C(C=C4)Cl)C
Outline: as §1

[3] = compound: CC1=C2C(=CC=C1)N=C(N(C2=O)C3=CC=CC=C3C)CN4C=NC5=C(N=CN=C54)N
Outline: as §1

[4] = compound: Cc1sc2c(c1C)C(c1ccc(Cl)cc1)=N[C@@H](CC(=O)OC(C)(C)C)c1nnc(C)n1-2
Outline: as §1

[5] = compound: c1ccc([C@@H]2C[C@H]2NC2CCNCC2)cc1
Outline: as §1

Measured: log2 fold change

SMG5 (UniProt Q9UPR3)
Sequence of UniProt Q9UPR3 (Q9UPR3 whole entry, looked up): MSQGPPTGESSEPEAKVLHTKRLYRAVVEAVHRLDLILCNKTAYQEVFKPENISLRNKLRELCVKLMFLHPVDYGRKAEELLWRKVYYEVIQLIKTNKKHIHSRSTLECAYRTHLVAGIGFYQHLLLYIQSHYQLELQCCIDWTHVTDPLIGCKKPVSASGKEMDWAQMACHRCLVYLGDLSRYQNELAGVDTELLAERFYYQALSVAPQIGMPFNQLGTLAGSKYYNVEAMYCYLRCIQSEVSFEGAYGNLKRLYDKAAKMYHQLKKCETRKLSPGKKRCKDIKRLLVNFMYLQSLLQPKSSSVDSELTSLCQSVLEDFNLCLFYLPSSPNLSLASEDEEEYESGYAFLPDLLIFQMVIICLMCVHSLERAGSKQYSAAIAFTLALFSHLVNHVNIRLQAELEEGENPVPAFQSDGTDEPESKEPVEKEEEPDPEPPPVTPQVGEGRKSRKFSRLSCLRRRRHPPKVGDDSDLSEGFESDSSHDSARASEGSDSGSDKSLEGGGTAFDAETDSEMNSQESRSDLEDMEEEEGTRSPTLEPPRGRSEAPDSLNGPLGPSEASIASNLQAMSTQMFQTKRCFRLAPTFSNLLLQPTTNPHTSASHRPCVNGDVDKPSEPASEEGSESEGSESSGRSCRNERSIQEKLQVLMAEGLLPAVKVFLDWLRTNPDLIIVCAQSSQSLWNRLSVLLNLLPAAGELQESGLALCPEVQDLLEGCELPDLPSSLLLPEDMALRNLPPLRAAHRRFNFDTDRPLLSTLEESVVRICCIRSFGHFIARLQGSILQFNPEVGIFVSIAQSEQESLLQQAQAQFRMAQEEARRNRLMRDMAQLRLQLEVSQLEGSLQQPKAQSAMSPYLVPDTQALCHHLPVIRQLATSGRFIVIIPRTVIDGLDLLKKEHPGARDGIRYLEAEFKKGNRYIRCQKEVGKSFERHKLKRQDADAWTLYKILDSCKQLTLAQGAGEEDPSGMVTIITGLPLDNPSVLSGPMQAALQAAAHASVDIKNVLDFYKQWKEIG
inactive: [1] -0.078 | [2] 0.041 | [3] 0.026 | [4] -0.047 | [5] -0.024

SKA2 (UniProt Q8WVK7)
Sequence of UniProt Q8WVK7 (Q8WVK7 whole entry, looked up): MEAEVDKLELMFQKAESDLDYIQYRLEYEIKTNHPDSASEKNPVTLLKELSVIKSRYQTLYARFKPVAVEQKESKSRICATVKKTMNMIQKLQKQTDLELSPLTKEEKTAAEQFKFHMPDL
inactive: [1] -0.013 | [2] -0.038 | [3] 0.031 | [4] -0.004 | [5] 0.033

SRP54 (UniProt P61011)
Sequence of UniProt P61011 (P61011 whole entry, looked up): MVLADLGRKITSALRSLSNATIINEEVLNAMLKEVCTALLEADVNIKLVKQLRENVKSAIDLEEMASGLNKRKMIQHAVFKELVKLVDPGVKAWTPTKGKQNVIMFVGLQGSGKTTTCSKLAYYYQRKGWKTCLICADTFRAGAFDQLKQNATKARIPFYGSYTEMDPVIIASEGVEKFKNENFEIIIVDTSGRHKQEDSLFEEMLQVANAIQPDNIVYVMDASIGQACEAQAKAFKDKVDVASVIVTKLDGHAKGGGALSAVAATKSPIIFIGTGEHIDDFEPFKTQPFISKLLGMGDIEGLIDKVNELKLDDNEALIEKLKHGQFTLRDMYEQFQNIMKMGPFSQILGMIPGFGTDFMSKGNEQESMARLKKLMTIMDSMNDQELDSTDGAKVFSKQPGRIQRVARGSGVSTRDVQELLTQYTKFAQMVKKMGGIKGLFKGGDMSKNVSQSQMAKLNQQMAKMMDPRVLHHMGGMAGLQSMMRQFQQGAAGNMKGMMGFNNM
inactive: [1] 0.023 | [2] 0.001 | [3] 0.03 | [4] 0.06 | [5] 0.049

SORBS3 (UniProt O60504)
Sequence of UniProt O60504 (O60504 whole entry, looked up): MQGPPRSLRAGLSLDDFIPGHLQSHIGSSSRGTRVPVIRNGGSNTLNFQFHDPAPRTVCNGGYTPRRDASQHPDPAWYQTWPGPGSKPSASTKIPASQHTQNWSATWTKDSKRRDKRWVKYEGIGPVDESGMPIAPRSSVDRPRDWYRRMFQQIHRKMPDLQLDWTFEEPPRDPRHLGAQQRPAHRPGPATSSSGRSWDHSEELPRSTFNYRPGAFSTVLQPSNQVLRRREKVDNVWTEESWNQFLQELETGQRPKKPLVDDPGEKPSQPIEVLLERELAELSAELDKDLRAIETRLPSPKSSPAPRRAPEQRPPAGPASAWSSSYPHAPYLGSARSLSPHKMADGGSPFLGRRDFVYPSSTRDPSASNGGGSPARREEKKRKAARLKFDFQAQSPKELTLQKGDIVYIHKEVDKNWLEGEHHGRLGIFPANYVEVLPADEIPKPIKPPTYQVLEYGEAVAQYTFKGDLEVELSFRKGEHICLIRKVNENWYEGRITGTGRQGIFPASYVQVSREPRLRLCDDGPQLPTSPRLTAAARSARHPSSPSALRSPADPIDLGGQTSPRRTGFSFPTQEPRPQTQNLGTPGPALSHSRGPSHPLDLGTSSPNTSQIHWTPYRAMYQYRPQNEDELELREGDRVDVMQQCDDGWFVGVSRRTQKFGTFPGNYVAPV
inactive: [1] 0.047 | [2] 0.081 | [3] -0.049 | [4] 0.028 | [5] 0.022

STK4 (UniProt Q13043)
Sequence of UniProt Q13043 (Q13043 whole entry, looked up): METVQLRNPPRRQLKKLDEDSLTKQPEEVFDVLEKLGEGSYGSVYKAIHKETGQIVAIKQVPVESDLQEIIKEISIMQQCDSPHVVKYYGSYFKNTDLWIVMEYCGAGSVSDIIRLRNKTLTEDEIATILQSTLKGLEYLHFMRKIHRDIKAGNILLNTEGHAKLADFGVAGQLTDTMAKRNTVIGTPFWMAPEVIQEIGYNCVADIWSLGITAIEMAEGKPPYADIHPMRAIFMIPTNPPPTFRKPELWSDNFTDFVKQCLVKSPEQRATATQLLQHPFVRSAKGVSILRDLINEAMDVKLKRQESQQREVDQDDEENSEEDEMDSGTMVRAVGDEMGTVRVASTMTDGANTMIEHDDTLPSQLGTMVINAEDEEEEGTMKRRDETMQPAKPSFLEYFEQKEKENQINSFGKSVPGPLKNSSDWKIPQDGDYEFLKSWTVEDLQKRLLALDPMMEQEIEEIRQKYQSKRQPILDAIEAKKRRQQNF
inactive: [1] -0.031 | [2] -0.098 | [3] -0.05 | [4] -0.029 | [5] -0.124

SPA17 (UniProt Q15506)
Sequence of UniProt Q15506 (Q15506 whole entry, looked up): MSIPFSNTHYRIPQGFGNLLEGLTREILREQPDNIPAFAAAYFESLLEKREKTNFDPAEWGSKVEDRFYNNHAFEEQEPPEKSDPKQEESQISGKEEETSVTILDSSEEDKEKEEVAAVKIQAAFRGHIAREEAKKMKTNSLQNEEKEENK
inactive: [1] 0.057 | [2] -0.064 | [3] -0.006 | [4] -0.132 | [5] -0.364

STK3 isoform 2 (UniProt Q13188)
Sequence of UniProt Q13188 (Q13188 whole entry, looked up): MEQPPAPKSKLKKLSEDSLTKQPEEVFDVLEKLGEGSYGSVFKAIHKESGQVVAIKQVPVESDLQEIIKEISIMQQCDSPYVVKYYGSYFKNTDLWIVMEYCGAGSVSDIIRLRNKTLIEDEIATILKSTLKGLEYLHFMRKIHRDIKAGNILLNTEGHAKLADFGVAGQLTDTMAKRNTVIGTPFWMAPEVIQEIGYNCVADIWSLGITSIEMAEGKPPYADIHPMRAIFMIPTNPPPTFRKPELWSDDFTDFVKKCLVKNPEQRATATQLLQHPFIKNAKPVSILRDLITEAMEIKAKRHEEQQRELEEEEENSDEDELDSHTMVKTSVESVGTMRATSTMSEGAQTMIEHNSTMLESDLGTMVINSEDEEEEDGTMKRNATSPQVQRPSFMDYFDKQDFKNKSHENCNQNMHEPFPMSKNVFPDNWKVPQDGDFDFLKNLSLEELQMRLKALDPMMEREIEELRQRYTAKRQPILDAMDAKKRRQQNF
inactive: [1] -0.031 | [2] -0.042 | [3] -0.108 | [4] 0.01 | [5] -0.073

SSB (UniProt P05455)
Sequence of UniProt P05455 (P05455 whole entry, looked up): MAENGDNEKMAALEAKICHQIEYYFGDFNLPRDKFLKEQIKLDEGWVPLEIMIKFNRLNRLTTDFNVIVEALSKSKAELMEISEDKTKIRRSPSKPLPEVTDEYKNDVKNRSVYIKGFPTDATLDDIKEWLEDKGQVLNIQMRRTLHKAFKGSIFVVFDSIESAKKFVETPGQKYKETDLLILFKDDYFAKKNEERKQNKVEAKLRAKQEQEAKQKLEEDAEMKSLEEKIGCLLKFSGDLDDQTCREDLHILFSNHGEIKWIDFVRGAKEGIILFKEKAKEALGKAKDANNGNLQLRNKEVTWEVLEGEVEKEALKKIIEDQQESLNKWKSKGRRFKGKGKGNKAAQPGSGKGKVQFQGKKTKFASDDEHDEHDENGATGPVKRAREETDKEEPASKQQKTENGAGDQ
inactive: [1] -0.004 | [2] 0.015 | [3] -0.009 | [4] 0.012 | [5] 0.068

SPC25 (UniProt Q9HBM1)
Sequence of UniProt Q9HBM1 (Q9HBM1 whole entry, looked up): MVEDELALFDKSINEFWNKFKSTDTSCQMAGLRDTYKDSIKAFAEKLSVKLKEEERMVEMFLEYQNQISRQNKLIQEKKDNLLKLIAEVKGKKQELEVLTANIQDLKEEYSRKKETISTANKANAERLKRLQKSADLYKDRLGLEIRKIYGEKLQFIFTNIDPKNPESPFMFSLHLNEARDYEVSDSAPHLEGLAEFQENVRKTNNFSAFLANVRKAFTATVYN
inactive: [1] 0.055 | [2] 0.044 | [3] 0.029 | [4] 0.022 | [5] 0.039
